Compounds with a hit are over-represented: about 3.1% of the library has one in this group of screens.
Anthrax LF prot: inhibitors of Bacillus anthracis lethal factor protease; inhibition, % at 10 µM; hit rate 0.12% among 360,000; P15917; multiplex microsphere protease cleavage assay, LF; AID 588501; note: plate controls were buffer without enzyme for full effect and enzyme alone for no effect
Target sequence (P15917 whole entry, looked up): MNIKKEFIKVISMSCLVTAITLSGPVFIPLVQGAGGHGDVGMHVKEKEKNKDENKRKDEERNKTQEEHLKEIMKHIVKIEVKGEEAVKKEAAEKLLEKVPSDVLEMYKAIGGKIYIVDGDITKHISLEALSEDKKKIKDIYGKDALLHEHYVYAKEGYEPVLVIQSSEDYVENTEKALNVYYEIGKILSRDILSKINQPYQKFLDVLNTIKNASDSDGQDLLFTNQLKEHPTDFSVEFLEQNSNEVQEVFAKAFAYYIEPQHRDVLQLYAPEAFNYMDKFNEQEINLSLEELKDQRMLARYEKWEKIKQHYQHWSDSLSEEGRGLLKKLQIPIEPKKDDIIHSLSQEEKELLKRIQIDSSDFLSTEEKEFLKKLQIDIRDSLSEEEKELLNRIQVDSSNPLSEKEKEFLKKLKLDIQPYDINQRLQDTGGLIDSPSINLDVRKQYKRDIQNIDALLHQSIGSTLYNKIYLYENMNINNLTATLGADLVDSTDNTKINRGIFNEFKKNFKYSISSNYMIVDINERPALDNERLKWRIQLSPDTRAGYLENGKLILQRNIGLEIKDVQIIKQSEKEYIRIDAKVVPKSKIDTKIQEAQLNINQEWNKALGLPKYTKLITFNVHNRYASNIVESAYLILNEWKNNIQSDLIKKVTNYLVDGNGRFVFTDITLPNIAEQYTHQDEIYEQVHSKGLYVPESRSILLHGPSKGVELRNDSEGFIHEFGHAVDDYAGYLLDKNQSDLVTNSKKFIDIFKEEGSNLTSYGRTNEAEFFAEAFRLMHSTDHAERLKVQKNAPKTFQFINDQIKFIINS
Autofluor counter: counter-screen for toxin protease inhibitors: compound fluorescence. AID 624483. compound autofluorescence counterscreen, microsphere flow cytometry; stronger effect = higher value. hit rate 3.1% among 360,000. fluorescence intensity (test concentration not listed); in the data active = fluorescence intensity above about 16000; inconclusive = no clear call, values can overlap the other calls
BoNT A protease: blocks Botulinum neurotoxin A light chain protease | hit rate 0.17% among 360,000 | multiplex microsphere protease substrate cleavage, flow cytometry | inhibition, % at 10 µM; note: plate controls were buffer without enzyme for full effect and enzyme alone for no effect
BoNT-F LC inh: inhibitors of Botulinum neurotoxin F light chain protease | Multiplex microsphere protease cleavage assay, flow cytometry | inhibition, % at 10 µM | hit rate 0.22% among 360,000 | AID 588497; in the data active = inhibition above about 35%, passing the limit was not always enough; inconclusive = no clear call, values can overlap the other calls; note: plate controls were buffer without enzyme for full effect and enzyme alone for no effect
SSB-PriA inh: blocks PriA binding to SSB C-terminal tail; inhibition, % at 33 µM; AID 1272365; AlphaScreen SSBct-PriA binding, biotinylated peptide; hit rate 0.6% among 430,000; in the data active = inhibition mostly above about 37%, no sharp cut-off; inactive = mostly below about 20%;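 note: plate controls were negative control peptide for no effect and reference peptide for full effect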
* hit, by the source's call; ? = inconclusive; nt = not tested or not shown. Cut-off read from the data, not from the text of the source, unless noted: active = inhibition above about 30%; inconclusive = no clear call, values can overlap the other calls; inactive = below that.

SMILES	Anthrax LF prot	Autofluor counter	BoNT A protease	BoNT-F LC inh	SSB-PriA inh
O=C(NC(=S)Nc1ccccc1-c1ccccc1NC(=S)NC(=O)c1ccccc1)c1ccccc1	nt	nt	nt	nt	-6
CCOC(=O)Cc1csc(NC(=O)COc2ccc(C)cc2)n1	0	4062	-1	-4	6
CCOC(=O)c1ncn2c1C(=O)OC2(C)C	1	19113*	?	2	5
N#Cc1cccc(NC(=O)CSc2ccc3c4c(cccc24)C(=O)c2ccccc2-3)c1	28	7954	44*	43*	1
COc1ccc(-c2cc(-c3ccc(OC)cc3)nc(-c3ccc4c(c3)NC(=O)CO4)c2)cc1	-4	23016*	-2	-3	-10
COc1ccc(C)c2sc(N(CCN(C)C)C(=O)CSc3ccccc3)nc12	nt	nt	nt	nt	22
Cn1cccc1-c1noc(CNC(=O)Cc2ccsc2)n1	nt	nt	nt	nt	5
Cc1ccc(SCCCC(=O)N2CCN(c3ccccc3)CC2)cc1	nt	nt	nt	nt	-4
O=C(Nc1ccccc1Cl)c1cccc(NC(=O)C2C3CC4OC(=O)C2C4C3)c1 (stereo unspecified)	3	23034*	1	0	-6
CCOC(=O)c1ccc(NC(=O)Nc2ccc3c4c(cccc24)C(=O)N3CC)cc1	0	21257*	-2	-2	-9
CC(C)Cc1nc2oc3c(NCc4cccnc4)ncnc3c2c2c1CCC2	-7	9172	0	-1	-17
O=[N+]([O-])c1ccc(Cl)c(C[n+]2cccc3ccccc32)c1	-12	7598	-7	49*	-2
COC(=O)c1c(NC(=O)CCN2CCN(C)CC2)sc2c1CCC2	nt	nt	nt	nt	2
Cc1ccc(-c2csc3nc[nH]c(=S)c23)cc1C	-2	2105	0	-11	48*
Cc1cccc(OCCn2cnc(Cl)c2Cl)c1	2	3556	0	-2	40*
CCOC(=O)c1sc(N)c(C#N)c1COC(=O)CNC(=O)c1cc(OC)c(OC)c(OC)c1	-5	16372*	0	-5	1
CCOCC(=O)Nc1ccc2c(c1)C(=O)NCCO2	nt	nt	nt	nt	5
Cc1nn(CC(=O)Nc2ccc(C(=O)N(C)C)cc2)c(=O)c2ccccc12	0	19106*	3	5	-11
O=C(Nc1ccc2c(c1)OCCO2)c1ccc(N2CCCCC2)nn1	nt	nt	nt	nt	-12
COCCNC(=O)CSc1nc2cc(OC)c(OC)cc2c(=O)n1Cc1ccco1	-2	16515*	?	18	-1
Cc1ccccc1-c1nc(C#N)c(N2CCC(C)CC2)o1	-2	2860	0	-11	29
Cc1cc(C(=O)Nc2ccc(-n3nnn(C)c3=O)cc2)c(C)o1	nt	nt	nt	nt	-6
CC1Oc2ccccc2N(CC(=O)c2cccc(Cl)c2)C1=O (stereo unspecified)	-12	19669*	12	13	-24
CCOC(=O)c1ccc(NC(=O)CSc2nnnn2CCCO)cc1	-1	22895*	-1	-3	0
O=C(NC(=S)Nc1cccc2cc(O)ccc12)c1ccccc1Br	-5	6532	-3	-3	15
SMILES	Anthrax LF prot	Autofluor counter	BoNT A protease	BoNT-F LC inh	SSB-PriA inh
CCc1ccc(NC(=O)CSc2nnc(-c3ccccn3)n2C)cc1	-3	19708*	1	2	7
CCCC[C@H](NC(C)=O)c1nc2ccccc2n1Cc1ccccc1F	nt	nt	nt	nt	-17
Cc1oc(-c2ccc(Cl)cc2)nc1CN1CCC(C(=O)NCc2cccs2)CC1	1	3666	1	-4	-8
Cc1cc(C(=O)N2CCN(c3ccc(-c4noc(C(F)(F)F)n4)cn3)CC2)c(C)o1	nt	nt	nt	nt	-6
Cc1cc(=O)[nH]c(NN=Cc2c(C)nn(-c3ccccc3)c2C)n1	nt	nt	nt	nt	-1
Cc1csc(NC(=O)C2CCCO2)n1 (stereo unspecified)	-1	21132*	3	4	-7
Cc1cccc(NC(=S)NCc2ccc3c(c2)cc(C)n3C)c1C	-74	2076	47*	-125	72*
COCCn1c(Cc2ccccc2)nnc1SCC(=O)N1CCOCC1	-4	4477	0	6	-3
O=C(CSc1nc2c(c(=O)[nH]1)CCCC2)Nc1ccc(Cl)cc1F	-3	20550*	0	0	-27
Cc1ccc(NC(=O)c2cc(S(=O)(=O)N3CCCCC3)ccc2N2CCOCC2)cc1	1	3866	1	-5	nt
CC(C)(C)c1ccc(S(=O)(=O)NCc2ccc(C(=O)NCC3CCCO3)cc2)cc1 (stereo unspecified)	-2	5862	-1	-5	3
CC1CCN(C(=O)CN2C(=O)NC3(CCCCCC3)C2=O)CC1	-6	8182	-4	-4	-5
O=C(Nc1ccc(F)cc1)c1sccc1S(=O)(=O)N1CCN(c2ccccc2F)CC1	nt	nt	nt	nt	-23
Cc1ccc(S(=O)(=O)N2CCCC2CNC(=O)C(=O)NCc2cccnc2)cc1 (stereo unspecified)	nt	nt	nt	nt	-22
c1ccc(-c2nc3nc4ccccc4nc3n2CC2CCCO2)cc1 (stereo unspecified)	-4	4262	1	4	-19
CCN(CC)C(=O)c1ccc(Nc2nnc(C)c3ccccc23)cc1	0	24503*	-2	-3	-9
CCOP(=O)(OCC)/C(C#N)=C/c1ccc(-c2cc(Cl)ccc2Cl)o1	nt	nt	nt	nt	-8
O=C(Cc1csc(Nc2ccc(OC(F)(F)F)cc2)n1)NCC1CCCO1 (stereo unspecified)	nt	nt	nt	nt	-12
O=C(CCNc1ccccc1)c1cccc([N+](=O)[O-])c1	-9	20571*	7	4	15
COC(=O)c1ccc2c(=O)n(CCC(=O)NCc3ccccc3OC)c(=S)[nH]c2c1	nt	nt	nt	nt	-1
CCOC(=O)CSc1cc(C)nc(NC(C)=O)n1	3	19697*	?	3	-4
COc1ccc(NC(=O)CNc2cccc(C#N)c2)cc1Cl	1	4100	1	?	-14
COc1ccc(CNc2cc([N+](=O)[O-])ccc2OC)cc1	0	10497	4	-9	-58
CC(C)(C)Oc1ccc2nc(N)sc2c1	nt	nt	nt	nt	-7
O=C(O)c1ccccc1N(Cc1ccccc1)C(=O)CON=Cc1ccccc1	nt	nt	nt	nt	-12
SMILES	Anthrax LF prot	Autofluor counter	BoNT A protease	BoNT-F LC inh	SSB-PriA inh
Cn1c(=O)cc(OCCCC(=O)Nc2ccccn2)c2ccccc21	-2	22529*	1	0	-3
CN1C(=O)Cc2cc(NS(=O)(=O)c3ccccc3F)ccc21	nt	nt	nt	nt	-9
O=C(Nc1cccc(N2CCCCC2=O)c1)c1ccc(Cl)c(Cl)c1	nt	nt	nt	nt	5
CC(=NNC(=O)c1cc(-c2cccs2)nc2ccccc12)c1ccccn1	nt	nt	nt	nt	85*
O=C(CCc1nc(-c2ccccc2)no1)NCc1cccnc1	-3	23102*	-3	-5	-15
CCCN1CCCc2cc(CCNS(=O)(=O)c3ccc(C)c(C)c3)ccc21	nt	nt	nt	nt	61*
Cc1cc(C)c(OCC(=O)Nc2nc(-c3ccccn3)cs2)c(C)c1	-1	4144	0	-4	25
CC(CN1CCCCC1)OC(=O)/C=C/c1ccccc1 (stereo unspecified)	-1	3373	0	36*	-8
Nc1ccccc1-c1nnc(SCC(=O)c2ccc(F)cc2)o1	nt	nt	nt	nt	2
O=C(Nc1ncc2c(n1)-c1ccccc1CC2)c1ccc(Cl)cc1	2	22185*	2	3	1
Cc1nn(CCc2n[nH]c(=S)n2C2CCCCC2)c(C)c1Br	-3	26154*	-9	-7	1
COP(=O)(OC)c1nc(-c2ccc(C)cc2)oc1N1CCCCC1	-11	3590	0	-19	51*

Assay outcomes as filed in PubChem.
